Assay results: the supplement of paper PMC10849652
Targets with a hit are over-represented here; the source holds about 7,900 in all. About 0.6% of all pairs of compound and target were hits. A number with no mark means an inactive call.

What was measured:
Experiment in all cases: log2 fold change, soluble protein after heating vs DMSO (PISA); higher = thermal stabilisation; K562 cells, 10 uM, 30 min; active = over 0.2 and 3.5 SD of the protein, either way, in both replicates (recomputed)
[1] = compound: CS(=O)(=O)c1ccc(-c2cnc(N)c(C(=O)Nc3ccccc3)n2)cc1
In short: (§1)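 K562 cells (2×10^6 cells/mL) were treated with 10 μM compound for 30 min, and aliquots were heated for 3 min over 48°C-58°C. Pooled aliquots were extracted in PBS with 0.5% NP-40 at 4°C, and the supernatant after 21,000xg for 90 min was measured by TMTpro 16plex LC-MS/MS with channel sums equalised. Reported thermal stability, relative to control samples and from duplicates, is a log2 fold change.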

crizotinib = compound: C[C@@H](Oc1cc(-c2cnn(C3CCNCC3)c2)cnc1N)c1c(Cl)ccc(F)c1Cl [crizotinib]
In short: as §1

[2] = compound: C[C@@H]1COCCN1C2=NC(=NC(=C2)C3(CC3)S(=O)(=O)C)C4=C5C=CNC5=CC=C4
In short: as §1

[3] = compound: C[C@H](C1=CC=C(C=C1)C(=O)NC2=C3C=CNC3=NC=C2)N
In short: as §1

duvelisib = compound: C[C@H](Nc1ncnc2nc[nH]c12)c1cc2cccc(Cl)c2c(=O)n1-c1ccccc1 [duvelisib]
In short: as §1

gandotinib = compound: Cc1cc(Nc2cc(CN3CCOCC3)c3nc(C)c(Cc4ccc(Cl)cc4F)n3n2)n[nH]1 [gandotinib]
In short: as §1

tozasertib = compound: Cc1cc(Nc2cc(N3CCN(C)CC3)nc(Sc3ccc(NC(=O)C4CC4)cc3)n2)n[nH]1 [tozasertib]
In short: as §1

[4] = compound: Cc1cc(SCc2sc(-c3ccc(C(F)(F)F)cc3)nc2C)ccc1OCC(=O)O
In short: as §1

doramapimod = compound: Cc1ccc(-n2nc(C(C)(C)C)cc2NC(=O)Nc2ccc(OCCN3CCOCC3)c3ccccc23)cc1 [doramapimod]
In short: as §1

ispinesib = compound: Cc1ccc(C(=O)N(CCCN)[C@@H](c2nc3cc(Cl)ccc3c(=O)n2Cc2ccccc2)C(C)C)cc1 [ispinesib]
In short: as §1

bafetinib = compound: Cc1ccc(NC(=O)c2ccc(CN3CC[C@H](N(C)C)C3)c(C(F)(F)F)c2)cc1Nc1nccc(-c2cncnc2)n1 [bafetinib]
In short: as §1

[5] = compound: Cc1cccc(CC(=O)N2CCc3c2ccc(-c2cn(C)c4ncnc(N)c24)c3F)n1
In short: as §1

nilotinib = compound: Cc1cn(-c2cc(NC(=O)c3ccc(C)c(Nc4nccc(-c5cccnc5)n4)c3)cc(C(F)(F)F)c2)cn1 [nilotinib]
In short: as §1

[6] = compound: Cc1nc(Nc2n[nH]c3c2CN(C(=O)N[C@H](CN(C)C)c2ccccc2)C3(C)C)c2sccc2n1
In short: as §1

dasatinib = compound: Cc1nc(Nc2ncc(C(=O)Nc3c(C)cccc3Cl)s2)cc(N2CCN(CCO)CC2)n1 [dasatinib]
In short: as §1

[7] = compound: Cc1ncc(-c2ccnc(Nc3ccc(S(C)(=O)=O)cc3)n2)n1C(C)C
In short: as §1

[8] = compound: Cn1cc(-c2ccc3c(c2)CCN3C(=O)Cc2cccc(C(F)(F)F)c2)c2c(N)ncnc21
In short: as §1

[9] = compound: Cn1cc(-c2ccc3nnc(C(F)(F)c4ccc5ncccc5c4)n3n2)cn1
In short: as §1

tipifarnib = compound: Cn1cncc1[C@@](N)(c1ccc(Cl)cc1)c1ccc2c(c1)c(-c1cccc(Cl)c1)cc(=O)n2C [tipifarnib]
In short: as §1

mubritinib = compound: FC(F)(F)c1ccc(/C=C/c2nc(COc3ccc(CCCCn4ccnn4)cc3)co2)cc1 [mubritinib]
In short: as §1

UniProt Q4G176, sequence (Q4G176 whole entry, looked up): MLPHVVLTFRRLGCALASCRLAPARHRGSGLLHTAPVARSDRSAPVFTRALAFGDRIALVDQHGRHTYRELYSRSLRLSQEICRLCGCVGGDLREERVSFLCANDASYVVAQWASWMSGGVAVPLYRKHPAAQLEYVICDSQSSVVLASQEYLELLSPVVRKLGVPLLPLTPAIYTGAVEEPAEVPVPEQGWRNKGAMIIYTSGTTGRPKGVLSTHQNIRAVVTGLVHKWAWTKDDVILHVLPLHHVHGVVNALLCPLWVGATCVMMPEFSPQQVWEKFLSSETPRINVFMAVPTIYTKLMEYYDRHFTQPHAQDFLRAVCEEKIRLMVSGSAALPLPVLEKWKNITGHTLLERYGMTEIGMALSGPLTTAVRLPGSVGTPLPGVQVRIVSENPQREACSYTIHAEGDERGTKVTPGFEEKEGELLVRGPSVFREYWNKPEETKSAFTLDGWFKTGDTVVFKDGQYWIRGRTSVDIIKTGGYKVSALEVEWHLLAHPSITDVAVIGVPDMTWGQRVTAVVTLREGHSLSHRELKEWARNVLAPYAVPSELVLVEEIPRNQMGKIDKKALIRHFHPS
UniProt Q9BX63, sequence (Q9BX63 whole entry, looked up): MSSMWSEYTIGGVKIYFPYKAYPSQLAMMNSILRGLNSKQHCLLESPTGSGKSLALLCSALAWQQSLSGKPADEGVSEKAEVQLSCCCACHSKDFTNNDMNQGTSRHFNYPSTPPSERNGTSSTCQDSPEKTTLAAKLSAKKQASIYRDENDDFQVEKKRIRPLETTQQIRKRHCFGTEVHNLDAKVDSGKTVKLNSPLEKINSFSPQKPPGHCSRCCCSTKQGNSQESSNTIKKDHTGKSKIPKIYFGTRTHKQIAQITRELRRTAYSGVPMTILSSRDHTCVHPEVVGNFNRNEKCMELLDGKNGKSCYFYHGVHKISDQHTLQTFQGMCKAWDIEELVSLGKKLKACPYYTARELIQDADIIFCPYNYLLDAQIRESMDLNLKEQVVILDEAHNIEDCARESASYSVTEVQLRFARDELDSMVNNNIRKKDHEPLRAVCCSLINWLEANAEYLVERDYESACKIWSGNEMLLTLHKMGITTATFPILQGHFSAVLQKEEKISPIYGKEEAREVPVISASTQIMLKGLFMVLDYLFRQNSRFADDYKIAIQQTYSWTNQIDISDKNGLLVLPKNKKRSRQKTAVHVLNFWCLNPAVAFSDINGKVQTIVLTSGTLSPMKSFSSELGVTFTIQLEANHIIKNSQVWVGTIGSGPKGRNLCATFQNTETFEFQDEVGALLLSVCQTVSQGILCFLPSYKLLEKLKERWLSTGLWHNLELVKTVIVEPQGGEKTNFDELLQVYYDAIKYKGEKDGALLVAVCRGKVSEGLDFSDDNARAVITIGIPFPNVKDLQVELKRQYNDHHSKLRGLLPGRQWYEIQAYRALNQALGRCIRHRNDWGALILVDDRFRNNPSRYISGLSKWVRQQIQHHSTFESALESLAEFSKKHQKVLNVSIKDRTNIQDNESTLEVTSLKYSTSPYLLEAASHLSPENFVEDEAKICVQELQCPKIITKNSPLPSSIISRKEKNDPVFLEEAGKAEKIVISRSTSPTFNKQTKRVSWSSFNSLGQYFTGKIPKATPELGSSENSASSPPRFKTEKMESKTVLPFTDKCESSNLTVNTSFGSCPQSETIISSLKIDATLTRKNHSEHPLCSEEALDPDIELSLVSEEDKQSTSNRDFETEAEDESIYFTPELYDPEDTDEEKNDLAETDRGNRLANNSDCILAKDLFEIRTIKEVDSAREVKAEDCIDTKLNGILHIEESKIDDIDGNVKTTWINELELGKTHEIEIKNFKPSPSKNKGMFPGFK
UniProt Q53FZ2, sequence (Q53FZ2 whole entry, looked up): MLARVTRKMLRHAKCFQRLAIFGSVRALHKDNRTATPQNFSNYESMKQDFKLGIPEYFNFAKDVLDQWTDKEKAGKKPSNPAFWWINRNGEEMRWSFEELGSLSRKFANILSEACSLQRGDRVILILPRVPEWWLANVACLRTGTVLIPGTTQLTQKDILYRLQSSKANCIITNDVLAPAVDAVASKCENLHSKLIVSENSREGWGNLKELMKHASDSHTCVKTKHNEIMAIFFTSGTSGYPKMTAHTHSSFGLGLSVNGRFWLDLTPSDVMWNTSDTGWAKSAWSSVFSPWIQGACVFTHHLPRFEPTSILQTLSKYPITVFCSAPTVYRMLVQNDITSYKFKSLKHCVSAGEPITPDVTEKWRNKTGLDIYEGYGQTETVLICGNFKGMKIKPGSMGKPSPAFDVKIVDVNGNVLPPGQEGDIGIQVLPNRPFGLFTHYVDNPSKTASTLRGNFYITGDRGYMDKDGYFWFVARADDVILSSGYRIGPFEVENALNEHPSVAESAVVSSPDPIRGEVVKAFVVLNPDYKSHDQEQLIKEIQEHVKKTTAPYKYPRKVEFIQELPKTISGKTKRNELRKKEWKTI
UniProt Q6P6C2, sequence (Q6P6C2 whole entry, looked up): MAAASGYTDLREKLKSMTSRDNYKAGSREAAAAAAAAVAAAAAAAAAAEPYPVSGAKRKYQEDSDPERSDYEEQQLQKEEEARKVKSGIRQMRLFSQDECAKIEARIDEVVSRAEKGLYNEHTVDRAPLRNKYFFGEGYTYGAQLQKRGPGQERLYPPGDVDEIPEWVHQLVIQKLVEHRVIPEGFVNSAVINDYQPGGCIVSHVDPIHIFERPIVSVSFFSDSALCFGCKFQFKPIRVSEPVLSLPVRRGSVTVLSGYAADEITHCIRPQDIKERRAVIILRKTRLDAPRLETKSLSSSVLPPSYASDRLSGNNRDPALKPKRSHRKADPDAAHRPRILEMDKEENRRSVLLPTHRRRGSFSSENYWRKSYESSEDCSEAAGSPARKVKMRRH
UniProt Q5JTZ9, sequence (Q5JTZ9 whole entry, looked up): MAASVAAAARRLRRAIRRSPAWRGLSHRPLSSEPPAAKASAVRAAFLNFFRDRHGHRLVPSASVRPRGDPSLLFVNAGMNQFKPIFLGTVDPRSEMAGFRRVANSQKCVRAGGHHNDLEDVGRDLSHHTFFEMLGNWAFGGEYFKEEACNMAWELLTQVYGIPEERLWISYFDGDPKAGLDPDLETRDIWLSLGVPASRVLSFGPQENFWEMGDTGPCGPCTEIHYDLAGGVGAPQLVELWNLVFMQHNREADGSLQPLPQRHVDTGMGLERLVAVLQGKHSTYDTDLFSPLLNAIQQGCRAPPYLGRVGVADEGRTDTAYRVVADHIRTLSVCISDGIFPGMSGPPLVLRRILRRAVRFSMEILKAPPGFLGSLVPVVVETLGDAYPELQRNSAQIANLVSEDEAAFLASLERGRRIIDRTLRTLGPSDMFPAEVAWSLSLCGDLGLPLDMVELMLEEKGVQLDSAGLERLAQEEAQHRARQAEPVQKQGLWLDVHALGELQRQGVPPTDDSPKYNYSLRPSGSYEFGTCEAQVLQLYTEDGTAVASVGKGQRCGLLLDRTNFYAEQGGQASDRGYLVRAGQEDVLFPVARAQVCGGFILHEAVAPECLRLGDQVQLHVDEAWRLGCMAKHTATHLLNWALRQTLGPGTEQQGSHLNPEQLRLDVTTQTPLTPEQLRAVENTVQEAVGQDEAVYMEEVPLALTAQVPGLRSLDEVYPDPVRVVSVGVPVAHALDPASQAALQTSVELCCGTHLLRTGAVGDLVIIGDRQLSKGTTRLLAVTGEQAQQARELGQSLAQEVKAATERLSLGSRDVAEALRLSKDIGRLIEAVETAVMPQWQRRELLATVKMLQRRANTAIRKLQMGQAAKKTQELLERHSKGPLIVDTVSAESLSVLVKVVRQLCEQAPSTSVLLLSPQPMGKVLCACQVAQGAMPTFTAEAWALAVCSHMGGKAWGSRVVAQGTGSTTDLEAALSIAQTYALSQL
UniProt Q4L235, sequence (Q4L235 whole entry, looked up): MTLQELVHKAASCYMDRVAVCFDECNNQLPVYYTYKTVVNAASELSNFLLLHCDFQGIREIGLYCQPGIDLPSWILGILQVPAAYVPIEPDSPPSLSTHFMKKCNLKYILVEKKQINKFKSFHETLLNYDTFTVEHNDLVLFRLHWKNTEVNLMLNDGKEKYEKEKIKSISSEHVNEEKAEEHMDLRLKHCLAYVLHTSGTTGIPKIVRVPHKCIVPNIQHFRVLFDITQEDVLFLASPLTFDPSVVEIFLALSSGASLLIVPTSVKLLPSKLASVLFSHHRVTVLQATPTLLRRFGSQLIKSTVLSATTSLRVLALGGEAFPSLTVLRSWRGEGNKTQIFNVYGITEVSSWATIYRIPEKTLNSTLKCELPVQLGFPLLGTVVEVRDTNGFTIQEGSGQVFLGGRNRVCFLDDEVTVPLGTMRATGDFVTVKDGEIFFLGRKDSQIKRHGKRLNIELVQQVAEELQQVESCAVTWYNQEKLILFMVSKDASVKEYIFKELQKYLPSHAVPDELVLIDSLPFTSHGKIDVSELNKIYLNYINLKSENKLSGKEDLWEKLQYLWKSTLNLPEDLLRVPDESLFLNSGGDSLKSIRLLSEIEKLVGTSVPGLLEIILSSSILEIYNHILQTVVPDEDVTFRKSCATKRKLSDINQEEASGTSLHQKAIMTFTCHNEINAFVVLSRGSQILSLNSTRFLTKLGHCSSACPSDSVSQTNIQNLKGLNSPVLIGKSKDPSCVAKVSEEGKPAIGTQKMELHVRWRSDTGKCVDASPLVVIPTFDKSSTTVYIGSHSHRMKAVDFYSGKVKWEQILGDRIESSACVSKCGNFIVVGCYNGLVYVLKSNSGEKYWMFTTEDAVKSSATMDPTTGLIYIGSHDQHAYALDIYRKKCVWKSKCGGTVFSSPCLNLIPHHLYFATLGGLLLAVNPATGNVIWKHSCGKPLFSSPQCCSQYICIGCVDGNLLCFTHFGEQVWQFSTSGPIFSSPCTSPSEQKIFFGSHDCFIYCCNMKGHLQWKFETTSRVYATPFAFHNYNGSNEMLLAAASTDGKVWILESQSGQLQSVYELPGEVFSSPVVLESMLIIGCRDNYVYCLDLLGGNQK
UniProt Q9Y3D8, sequence (Q9Y3D8 whole entry, looked up): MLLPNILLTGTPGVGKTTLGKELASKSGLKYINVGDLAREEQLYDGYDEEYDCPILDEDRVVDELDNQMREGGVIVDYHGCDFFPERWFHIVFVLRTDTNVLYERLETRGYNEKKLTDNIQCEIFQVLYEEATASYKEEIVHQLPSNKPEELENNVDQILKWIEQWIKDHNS

Target | log2 fold change [1] | log2 fold change (crizotinib) | log2 fold change [2] | log2 fold change [3] | log2 fold change (duvelisib) | log2 fold change (gandotinib) | log2 fold change (tozasertib) | log2 fold change [4] | log2 fold change (doramapimod) | log2 fold change (ispinesib) | log2 fold change (bafetinib) | log2 fold change [5] | log2 fold change (nilotinib) | log2 fold change [6] | log2 fold change (dasatinib) | log2 fold change [7] | log2 fold change [8] | log2 fold change [9] | log2 fold change (tipifarnib) | log2 fold change (mubritinib)
ATAD3B (UniProt Q5T9A4) | 0.009 | -0.171 | -0.112 | 0.191 | -0.05 | 0.033 | 0.034 | 0.105 | 0.137 | -0.544 (active) | -0.014 | 0.018 | -0.072 | -0.039 | -0.099 | 0.027 | -0.103 | -0.186 | 0.03 | -0.37
ATP1B3 (UniProt P54709) | 0.053 | 0.111 | 0.027 | -0.152 | 0.028 | -0.013 | -0.019 | -0.04 | -0.042 | 0.165 | 0 | -0.039 | 0.06 | -0.003 | 0.027 | 0.021 | 0 | -0.02 | 0.065 | 0.043
ALDH1B1 (UniProt P30837) | 0.054 | -0.067 | 0.12 | -0.068 | 0.021 | -0.025 | -0.011 | 0.008 | -0.006 | 0.019 | 0.03 | -0.018 | 0.003 | 0.014 | -0.113 | 0.131 | 0.022 | 0.034 | -0.018 | 0.059
BTAF1 (UniProt O14981) | 0.055 | -0.076 | 0.094 | 0.041 | -0.016 | -0.05 | 0.015 | 0.044 | 0.006 | 0.016 | -0.158 | 0.025 | -0.004 | -0.059 | -0.131 | 0.035 | 0.04 | -0.003 | -0.034 | -0.022
ACSM3 (UniProt Q53FZ2) | -0.001 | -0.002 | 0.027 | -0.095 | -0.131 | -0.037 | -0.001 | 0.049 | 0.023 | 0.226 | 0.009 | -0.061 | -0.015 | 0.002 | -0.185 | 0.028 | 0.012 | 0.128 | 0.002 | -0.343 (active)
BRIP1 (UniProt Q9BX63) | 0.13 | 0.019 | 0.151 | -0.005 | 0.042 | -0.035 | 0.183 | 0.009 | -0.088 | 0.018 | -0.135 | -0.011 | -0.069 | 0.036 | -0.09 | -0.071 | 0.02 | -0.197 | -0.101 | 
ALKBH5 (UniProt Q6P6C2) | 0.048 | 0.032 | -0.11 | 0.013 | 0.012 | 0.267 | -0.167 | -0.055 | -0.01 | 0.007 | 0.038 | -0.15 | 0.018 | -0.025 | 0.014 | 0.011 | -0.042 | 0.011 | 0.077 | -0.019
ARFIP1 (UniProt P53367) | 0.833 | -0.309 | 0.026 | -0.061 | 0.161 | -0.223 | -0.065 | 0.014 | 0 | -0.232 | -0.198 | 0.077 | -0.177 | -0.148 | -0.113 | 0.05 | 0.069 | 0.461 (active) | -0.115 | -0.054
AASDH (UniProt Q4L235) | -0.04 | 0.07 | 0.142 | -0.058 | 0.01 | -0.066 | -0.017 | -0.034 | -0.161 | -0.236 | -0.065 | -0.008 | -0.079 | -0.149 | 0.063 | 0.173 | 0.045 | 0.024 | 0.058 | 0.144
AK6 (UniProt Q9Y3D8) | 0.151 | -0.156 | 0.175 | 0.115 | 0.075 | -0.049 | 0.036 | 0.065 | 0.008 | -0.085 | 0.021 | -0.018 | -0.141 | -0.143 | -0.288 | -0.015 | 0 | 0.025 | -0.144 | -0.114
ARMC8 (UniProt Q8IUR7) | 0.005 | 0.013 | 0.005 | -0.015 | 0.07 | -0.045 | 0.063 | 0.165 | 0.014 | 0.051 | 0.021 | -0.026 | -0.036 | 0.038 | -0.082 | -0.008 | -0.019 | -0.112 | 0.007 | -0.053
ACSF3 (UniProt Q4G176) | 0.018 | 0.063 | -0.002 | 0.026 | 0.014 | 0.09 | 0.023 | 0.022 | -0.027 | 0.174 | -0.13 | -0.105 | 0.084 | 0.135 | -0.073 | 0.022 | -0.278 | -0.02 | 0.062 | -0.433 (active)
AARSD1 isoform 3 (UniProt Q9BTE6) | 0.062 | 0.054 | 0.012 | 0.013 | -0.04 | -0.081 | 0.055 | 0.038 | -0.05 | 0.067 | 0.009 | 0.065 | -0.013 | -0.038 | -0.062 | 0.031 | -0.004 | 0.002 | 0.022 | 0.064
ALG5 (UniProt Q9Y673) | 0.005 | -0.045 | 0.06 | -0.065 | 0.11 | -0.084 | -0.046 | 0.045 | -0.032 | 0.001 | 0.021 | 0.067 | 0.009 | -0.123 | -0.045 | -0.121 | 0.088 | 0.059 | -0.079 | -0.055
ANKZF1 (UniProt Q9H8Y5) | 0.031 | -0.037 | -0.135 | 0.174 | -0.15 | 0.007 | 0.021 | -0.068 | -0.059 | -0.349 | 0.104 | -0.047 | -0.151 | -0.29 | -0.04 | 0.018 | -0.005 | -0.126 | 0.026 | -0.074
AARS2 (UniProt Q5JTZ9) | 0.017 | -0.04 | 0.138 | -0.03 | 0.053 | -0.058 | -0.039 | 0.036 | 0.026 | -0.223 (active) | -0.07 | 0.011 | -0.085 | -0.047 | -0.184 | -0.036 | 0.052 | 0.05 | -0.063 | -0.143
